# Results taken from PubChem BioAssay (NCATS).
# Where “and” joins values, the source holds several entries; their conditions need not be identical. Equal values may be shown once. Records with an inconclusive call do not appear. Entries that show only a call come without a potency. Some structures have more than one record in an assay (separate samples or runs), and their calls can disagree. Calls of active or inactive are those of the source. Calls come from the whole dose curve; as a rule, active = well fitted curve in the direction sought with a large enough effect; inconclusive = small, poorly fitted or top-dose-only effect, or another doubt; inactive = no such curve, though single readings can be large; an effect the other way counts as inactive or inconclusive.
# Legend:
# CRL-7250 = normal cell line; assay: Cytotoxic Profiling of Annotated Libraries Using Quantitative High-Throughput Screening (AID 1296008); details: Five cell lines viability, CellTiter-Glo ATP luminescence, 48-72 h; max response: stronger effect = lower value; note: nearly all actives have a fitted effect of over 60% in size; note: potency is the fitted concentration of half-maximal effect
# Procedure, shortened: (§1)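 Cytotoxicity was measured as CellTiter-Glo ATP luminescence, read after 10 min at room temperature. Compound treatment of the cells lasted 48 or 72 hr at 37 degrees Celsius in a qHTS format.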
# HEK293 = assay: as above; details: Five cell lines viability, CellTiter-Glo ATP luminescence, 48-72 h; max response: stronger effect = lower value
# Procedure, shortened: as §1
# HaCat [1] = assay: as above; details: Five cell lines viability, CellTiter-Glo ATP luminescence, 48-72 h; max response: stronger effect = lower value
# Procedure, shortened: as §1
# KB-3-1 = assay: as above; details: Five cell lines viability, CellTiter-Glo ATP luminescence, 48-72 h; max response: stronger effect = lower value
# Procedure, shortened: as §1
# NIH3T3 [2] = assay: as above; details: Five cell lines viability, CellTiter-Glo ATP luminescence, 48-72 h; max response: stronger effect = lower value
# Procedure, shortened: as §1
# MCC-13 = assay: qHTS assay to identify novel small-molecules to repurpose for Merkel cell carcinoma treatment (AID 1296009); details: MCC and control cell lines, CellTiter-Glo viability, 72 h; series mostly up to 46 µM; note: nearly all actives have a fitted effect of over 60% in size; note: potency is the fitted concentration of half-maximal effect
# Procedure, shortened: (§2)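 72 hr, 37 degree celsius; NPC 8-pt / MIPE 11-pt dose response; compound pinned in DMSO; CellTiter-Glo, 10 min RT, luminescence; normalized to no-cell and DMSO controls.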
# MCC-26 = assay: as above; details: MCC and control cell lines, CellTiter-Glo viability, 72 h; series mostly up to 46 µM
# Procedure, shortened: as §2
# MKL-1 = assay: as above; details: MCC and control cell lines, CellTiter-Glo viability, 72 h; series mostly up to 46 µM
# Procedure, shortened: as §2
# MKL-2 = assay: as above; details: MCC and control cell lines, CellTiter-Glo viability, 72 h; series mostly up to 46 µM
# Procedure, shortened: as §2
# UISO = assay: as above; details: MCC and control cell lines, CellTiter-Glo viability, 72 h; series mostly up to 46 µM
# Procedure, shortened: as §2
# WaGa = assay: as above; details: MCC and control cell lines, CellTiter-Glo viability, 72 h; series mostly up to 46 µM
# Procedure, shortened: as §2
# HACAT [3] = assay: as above; details: MCC and control cell lines, CellTiter-Glo viability, 72 h; at 44.8 µM (top of the series) unless noted
# Procedure, shortened: as §2
# NIH3T3 [4] = assay: as above; details: MCC and control cell lines, CellTiter-Glo viability, 72 h; at 44.8 µM (top of the series) unless noted
# Procedure, shortened: as §2
# SC27B = assay: qHTS profiling for inhibitors of Plasmodium falciparum proliferation (AID 504749); note: nearly all actives have a fitted effect of over 60% in size; note: potency is the fitted concentration of half-maximal effect; details: P. falciparum in erythrocytes, SYBR Green DNA, 72 h; series mostly up to 28.7 µM
# Procedure, shortened: (§3)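 Infected RBCs, 0.3% parasitemia/2.5% Hct final; cpd 72 h, 37 C, 5% CO2; lysis buffer with saponin/triton/SYBR Green I, o/n RT dark; FI 485/535; norm. to artemisinin (0.29 uM) and DMSO.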
# TAB109 = assay: as above; details: P. falciparum in erythrocytes, SYBR Green DNA, 72 h; series mostly up to 28.7 µM
# Procedure, shortened: as §3
# TAB113 = assay: as above; details: P. falciparum in erythrocytes, SYBR Green DNA, 72 h; series mostly up to 28.7 µM
# Procedure, shortened: as §3
# TAB165 = assay: as above; details: P. falciparum in erythrocytes, SYBR Green DNA, 72 h; series mostly up to 28.7 µM
# Procedure, shortened: as §3
# C33A = assay: Primary qHTS to identify gynecologic anti-cancer compounds using libraries of approved drugs and bioactive compounds (AID 1345084); details: Gynecologic cancer cell panel viability, ATPlite luminescence, 48 h; series mostly up to 57.5 µM; note: nearly all actives have a fitted effect of over 55% in size
# Procedure, shortened: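 ATP-based viability (ATPlite), 1,000 cells/well, 16 h pre-incubation, 48 h compound at 37 C, 5% CO2, 15 min RT before read.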
smiles,measurement,setting,value
C[C@]1(c2nc3c(C(N)=O)cccc3[nH]2)CCCN1,max response,CRL-7250,-16.5% (inactive)
same,max response,HEK293,-23.2% (inactive)
same,max response,HaCat [1],-38.2% (inactive)
same,max response,KB-3-1,-0.184% (inactive)
same,max response,NIH3T3 [2],-22% (inactive)
same,Potency,MCC-13,inactive
same,Potency,MCC-26,inactive
same,Potency,MKL-1,inactive
same,Potency,MKL-2,inactive
same,Potency,UISO,inactive
same,Potency,WaGa,inactive
Cc1ccccc1C(C(=O)NC1CCCC1)N(C(=O)Cn1cnc2ccccc21)c1cccc(F)c1 (configuration not stated),max response,CRL-7250,1.73% (inactive)
same,outcome,HaCat [1],inactive
same,max response,KB-3-1,7.7% (inactive)
same,outcome,NIH3T3 [2],inactive
same,outcome,HACAT [3],inactive
same,Potency,MCC-13,inactive
same,Potency,MCC-26,inactive
same,Potency,MKL-1,inactive
same,Potency,MKL-2,inactive
same,outcome,NIH3T3 [4],inactive
same,Potency,UISO,inactive
same,Potency,WaGa,inactive
OC[C@H](Cc1ccccc1)Nc1nc(Oc2ccc3c(c2)CCC3)nc2c1ncn2Cc1ccc(-c2ccccc2)cc1,Potency,HEK293,8.33 µM (active)
same,outcome,HaCat [1],inactive
same,max response,KB-3-1,-22.3% (inactive)
same,max response,NIH3T3 [2],1.2% (inactive)
same,outcome,HACAT [3],inactive
same,Potency,MCC-13,inactive
same,Potency,MCC-26,inactive
same,Potency,MKL-1,inactive
same,Potency,MKL-2,inactive
Cc1c(CCOc2ccc(C(=O)O)cc2)c2cc(Cl)ccc2n1C(c1ccccc1)c1ccccc1,max response,CRL-7250,-5.22% (inactive)
same,max response,HaCat [1],0.869% (inactive)
same,max response,KB-3-1,-12.2% (inactive)
same,max response,NIH3T3 [2],-32.3% (inactive)
same,Potency,MCC-13,inactive
same,Potency,MCC-26,inactive
same,Potency,MKL-1,inactive
same,Potency,MKL-2,inactive
same,Potency,UISO,inactive
same,Potency,WaGa,inactive
O=C(C1CC1)N1CC[C@@H](Cn2c(-c3ccc(-c4ccc5occc5c4)cc3)nc3cnccc32)C1,outcome,CRL-7250,inactive
same,max response,HaCat [1],-11.7% (inactive)
same,max response,KB-3-1,3.71% (inactive)
same,max response,NIH3T3 [2],1.4% (inactive)
same,Potency,MCC-13,inactive
same,Potency,MCC-26,inactive
same,Potency,MKL-1,inactive
same,Potency,MKL-2,inactive
same,Potency,UISO,inactive
same,Potency,WaGa,inactive
Clc1ccc(Nc2nnc(Cc3ccncc3)c3ccccc23)cc1,Potency,SC27B,inactive
same,Potency,TAB109,inactive
same,Potency,TAB113,inactive
same,Potency,TAB165,12.6 µM (active)
same,max response,CRL-7250,1.53% (inactive) and -11.9% (inactive) and 0.195% (inactive)
same,max response,HaCat [1],-5.86% (inactive)
same,outcome,HaCat [1],inactive
same,max response,KB-3-1,-8.03% (inactive) and 60.3% (inactive)
same,max response,NIH3T3 [2],-1.18% (inactive) and -1.64% (inactive)
same,outcome,HACAT [3],inactive
same,Potency,MCC-13,inactive
same,Potency,MCC-26,inactive
same,Potency,MKL-2,inactive and 13.3 µM (active)
same,Potency,UISO,inactive
same,Potency,C33A,inactive
Cc1cc([C@@H](C)Nc2ccccc2C(=O)O)c2nc(N3CCOCC3)cc(=O)n2c1,Potency,CRL-7250,3.82 µM (active)
same,Potency,HEK293,19.1 µM (active)
same,Potency,NIH3T3 [2],12.1 µM (active)
same,Potency,MCC-13,inactive
same,Potency,MKL-1,inactive
same,Potency,UISO,34 µM (active)
COc1nc(-c2ccc3c(c2)OCO3)n(-c2ccc(NC(=O)CSc3ccccc3)cc2)n1,max response,CRL-7250,-34% (inactive)
same,outcome,HaCat [1],inactive
same,max response,KB-3-1,-3.01% (inactive) and -18.6% (inactive)
same,max response,NIH3T3 [2],-26.7% (inactive)
same,outcome,HACAT [3],inactive
same,Potency,MCC-13,inactive
same,Potency,MCC-26,inactive
same,Potency,MKL-1,inactive
same,Potency,MKL-2,inactive
same,Potency,UISO,inactive
same,Potency,WaGa,inactive
same,Potency,C33A,inactive
CC1(C)CNc2cc(NC(=O)c3cccnc3NCc3ccncc3)ccc21,Potency,HEK293,5.8 µM (active)
same,max response,HEK293,-29.2% (inactive)
same,outcome,HaCat [1],inactive
same,max response,KB-3-1,3.54% (inactive) and 4.82% (inactive)
same,Potency,NIH3T3 [2],10.3 µM (active)
same,max response,NIH3T3 [2],-1.33% (inactive)
same,outcome,HACAT [3],inactive
same,Potency,MCC-13,inactive
same,Potency,MCC-26,inactive
same,Potency,MKL-1,inactive
same,Potency,MKL-2,inactive
same,Potency,C33A,inactive
COc1ccc2c3n(c(=NC(=O)c4cccnc4)nc2c1OC)CCN3,max response,CRL-7250,-15.5% (inactive)
same,Potency,HaCat [1],10.5 µM (active)
same,max response,KB-3-1,-17.8% (inactive)
same,Potency,MCC-13,inactive
same,Potency,MCC-26,inactive
same,Potency,MKL-1,inactive
same,Potency,MKL-2,inactive
COc1ccc(-c2ccc3c(N4CCOCC4)nc(N4C[C@@H](C)O[C@@H](C)C4)nc3n2)cc1CO,Potency,CRL-7250,0.296 µM (active)
same,Potency,HEK293,0.662 µM (active)
same,Potency,KB-3-1,1.66 µM (active)
same,Potency,NIH3T3 [2],3.72 µM (active)
same,Potency,MKL-1,inactive
COCC(=O)NCC=Cc1ccc2ncnc(Nc3ccc(Oc4ccc(C)nc4)c(C)c3)c2c1,Potency,CRL-7250,23.5 µM (active)
same,Potency,HEK293,13.2 µM (active)
same,max response,NIH3T3 [2],-10.3% (inactive)
same,Potency,MCC-26,inactive
same,Potency,MKL-1,inactive
COc1cc2nccc(Oc3ccc(NC(=O)NC4CC4)c(Cl)c3)c2cc1C(N)=O,Potency,CRL-7250,0.92 µM (active)
same,max response,HaCat [1],-5.23% (inactive) and -15.3% (inactive)
same,outcome,KB-3-1,inactive
same,Potency,NIH3T3 [2],14.8 µM (active) and 4.11 µM (active)
same,Potency,MKL-1,2.64 µM (active)
same,Potency,MKL-2,9.35 µM (active)
same,Potency,UISO,18.7 µM (active)
same,Potency,WaGa,1.48 µM (active)
same,Potency,C33A,inactive
NC(=O)c1ccc(-c2nc(-c3ccc4c(c3)OCO4)c(-c3ccccn3)[nH]2)cc1,max response,CRL-7250,3.54% (inactive)
same,outcome,HaCat [1],inactive
same,max response,KB-3-1,-0.83% (inactive)
same,max response,NIH3T3 [2],-25.4% (inactive)
same,outcome,HACAT [3],inactive
same,Potency,MCC-13,inactive
same,Potency,MCC-26,inactive
same,Potency,MKL-1,inactive
same,Potency,MKL-2,inactive
same,Potency,UISO,inactive
same,Potency,WaGa,inactive
CCOC(=O)N[C@@H]1CC[C@@H]2[C@@H](C1)C[C@H]1C(=O)O[C@H](C)[C@H]1[C@@H]2C=Cc1ccc(-c2cccc(F)c2)cn1,max response,CRL-7250,-6.96% (inactive)
same,max response,NIH3T3 [2],-8.03% (inactive)
same,Potency,MCC-13,inactive
same,Potency,MCC-26,inactive
same,Potency,MKL-1,inactive
same,Potency,MKL-2,20.9 µM (active)
same,Potency,UISO,inactive
same,Potency,WaGa,inactive
